Screening results as filed in PubChem BioAssay.
In the library only some 2.3% were active in any assay of this set; here they are far more common.
POLB inh = blocks human DNA polymerase beta activity; 340,000 tested, 1.3% active; Pol beta primer extension/strand displacement, fluorescence kinetic; P06746; Potency, µM (highest dose often 114 µM), inactives show top-dose activity change, negative = inhibition, usual class: inhibitors; further: on the % scale 0 is the no-effect control and ±100 the full control effect
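Pol beta (10 nM) and compounds were preincubated 15 min at room temperature, then 50 nM substrate (final) started primer extension/strand displacement. Reads were taken at 0 and 10 min; concentration-response data were fitted to a four-parameter Hill equation.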
Pol eta inh = inhibitors of human DNA polymerase eta; Q9Y253; recombinant Pol eta, fluorescent DNA replication assay; Potency, µM (series often up to 114 µM), for inactives: at the top dose activity change, negative = inhibition, usual class: inhibitors; 390,000 tested, 1.2% active; AID 588591; further: on the % scale 0 is the no-effect control and ±100 the full control effect
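Pol eta (10 nM) was preincubated with compounds for 15 min at room temperature, after which fluorescent replication substrate (50 nM final) was added to start the reaction. Fluorescence was read kinetically at 0 and 10 min.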
POLI inh = DNA polymerase iota (human) inhibition; Q9UNA4; Pol iota fluorescent replication assay, 10 min; Potency, µM (series often up to 115 µM), for inactives: top-dose activity, negative = inhibition, hits mostly inhibitors; 390,000 tested, 1% active; AID 588590
Target sequence (Q9UNA4 whole entry, looked up): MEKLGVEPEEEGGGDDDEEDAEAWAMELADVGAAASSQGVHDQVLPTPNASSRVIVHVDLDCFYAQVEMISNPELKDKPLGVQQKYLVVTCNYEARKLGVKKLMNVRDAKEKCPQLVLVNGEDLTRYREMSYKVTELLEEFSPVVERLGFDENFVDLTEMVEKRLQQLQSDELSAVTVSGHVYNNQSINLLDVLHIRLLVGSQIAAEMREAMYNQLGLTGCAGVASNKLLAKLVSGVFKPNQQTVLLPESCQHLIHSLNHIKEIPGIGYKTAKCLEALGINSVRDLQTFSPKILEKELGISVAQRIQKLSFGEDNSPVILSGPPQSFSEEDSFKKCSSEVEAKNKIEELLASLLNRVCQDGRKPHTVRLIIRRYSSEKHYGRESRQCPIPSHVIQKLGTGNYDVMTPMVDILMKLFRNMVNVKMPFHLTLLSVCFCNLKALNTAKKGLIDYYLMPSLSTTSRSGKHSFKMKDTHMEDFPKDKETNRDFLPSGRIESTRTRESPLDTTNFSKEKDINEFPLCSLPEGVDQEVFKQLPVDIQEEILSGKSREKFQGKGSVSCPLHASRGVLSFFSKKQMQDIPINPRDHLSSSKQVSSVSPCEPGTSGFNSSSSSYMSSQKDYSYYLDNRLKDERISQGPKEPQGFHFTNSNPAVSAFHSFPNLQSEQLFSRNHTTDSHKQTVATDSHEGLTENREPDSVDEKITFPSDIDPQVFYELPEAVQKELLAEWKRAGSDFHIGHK
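Fluorescent replication assay read twice, at 0 min and 10 min after adding 50 nM (final) substrate. Enzyme (10 nM) and compounds were first incubated 15 min at room temperature; enzyme-free buffer wells were negative controls.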
WRN inhibitor = WRN helicase (human) inhibition; 360,000 tested, 0.46% active; WRN helicase unwinding, fluorescent forked duplex, kinetic; Q14191; Potency, µM (series often up to 114 µM), for the others: top-dose activity change, negative = inhibition, usual class: inhibitors; further: on the % scale 0 is the no-effect control and ±100 the full control effect; nearly all actives have a fitted effect of over 55% in size
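Kinetic fluorescence helicase assay: unwinding of a quenched forked DNA duplex (100 nM final) with 2 mM ATP final raises red fluorescence (525/598 nm). Compounds sat 15 min at room temperature with 20 nM WRN beforehand.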
POLK inh = inhibitors of human DNA polymerase kappa | Q9UBT6 | purified Pol kappa, fluorescent DNA synthesis assay, 10 min | Potency, µM (highest dose often 107 µM), inactives show at the top dose activity, negative = inhibition, usual class: inhibitors | 400,000 tested, 0.53% active | AID 588579; further: on the % scale 0 is the no-effect control and ±100 the full control effect
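50 nM final substrate added after 15 min RT preincubation of 10 nM Pol kappa with compound; fluorescence read at 0 and 10 min.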
Numbers without * were called inactive; ? = inconclusive; nt = not tested or not shown; [ ] = remark or other dose. The call rests on the fitted dose curve; in most records, active means well fitted curve in the direction sought with a large enough effect; inconclusive means small, poorly fitted or top-dose-only effect, or another doubt; inactive means no such curve, though single readings can be large; an effect the other way counts as inactive or inconclusive. Potency means the concentration at half of the fitted maximal effect.

SMILES | POLB inh | Pol eta inh | POLI inh | WRN inhibitor | POLK inh
CCOC(=O)C1CCCN(C(=O)c2ccc(CS(=O)(=O)c3ccc(C)cc3)o2)C1 (centres undefined) | ? | 18µM* | 32µM* | -25% | -41%
O=C(COC(=O)c1ccc2c(c1)C(=O)N(Cc1ccncc1)C2=O)Nc1ccccc1[N+](=O)[O-] | 35µM* | ? | 22µM* | ? | -30%
COc1ccc(Cc2nnc(SCC(=O)Nc3cc(Cl)ccc3OC)[nH]c2=O)cc1 | nt | -18% | 9% | -25% | -13%
NCCN(Cc1ccc(Cl)c(Cl)c1)c1ccc(Br)cn1 | nt | nt | 5% | nt | -22%
COc1ccc2[nH]c(C(=O)N/N=C/c3ccc(OC)c(O)c3)cc2c1 | 28µM* | ? | 31% | -15% | ?
O=c1c2ccccc2sn1-c1ccc(S(=O)(=O)N2CCOCC2)cc1 | nt | nt | 17% | nt | 10%
Cc1ccc(NC(=O)CN2C(=O)S/C(=C\c3cc(C)n(-c4ccc(C(=O)O)cc4)c3C)C2=O)cc1 | 79µM* | 79µM* | ? | -10% | -5%
Cc1cc(=O)n2[nH]c(-c3ccsc3-n3c(C)ccc3C)cc2n1 | ? | 7.9µM* | 7.9µM* | ? | 28µM*
O=C(Cn1cnc2sc(-c3ccccc3)cc2c1=O)NCc1ccccc1 | ? | -10% | ? | -11% | -7%
COc1ccc(/C=C2\COc3ccccc3C2=O)cc1OC | 7% | ? | 25µM* | -12%[11.6 µM] | -6%
CCCCCCNc1ccc(/C=C/c2ccnc3ccccc23)cc1 | nt | nt | 8% | nt | -22%
COc1ccc(S(=O)(=O)Nc2cccc3ccccc23)cc1 | nt | nt | 28% | nt | -14%
O=C(c1nc2ccc(Cl)cn2c1CN1CCCC1)N1CCc2ccccc2C1 | ? | 32µM* | 18µM* | -11%[11.6 µM] | ?
Fc1ccc(-n2cc(-c3ccccc3)c3c(=S)nc[nH]c32)cc1 | 4% | -29% | 79µM* | -4% | ?
O=S(=O)(c1ccc2ncccc2c1)N1CCN(c2nc(-c3cccs3)nc3ccccc23)CC1 | nt | nt | 2% | nt | -10%
O=C1/C(=C\c2ccc(O)cc2)SC(=S)N1Cc1ccccc1 | ? | -12% | ? | -12%[11.6 µM] | -26%
COc1ccc(C(=O)COC(=O)c2ccccc2O)c(OC)c1 | nt | 25µM* | 28µM* | -24% | ?
CCOc1cc(CNc2ccc(O)cc2)ccc1OCc1ccc(Cl)cc1Cl | ? | 18µM* | 8.9µM* | ? | -13%
O=C(O)COc1ccc(C(=O)c2cccs2)c(Cl)c1Cl | nt | nt | nt | nt | 1%[19.4 µM]
Cc1occc1-c1nnc(SCc2cc(=O)n3cc(Br)ccc3n2)n1C | 45µM* | ? | ? | -14% | -45%
CC1CCC(O)C/C1=C\C=C1/CCCC2(C)C1CCC2C(C)/C=C/C(C)C(C)C (centres undefined) | nt | nt | nt | nt | -15%[19.4 µM]
Cc1cc(N2C(=O)C3C4C=CC(C4)C3C2=O)ccc1NC(=O)c1cccs1 (centres undefined) | 32µM* | ? | ? | -19% | -30%
CCn1c(C)cc(C(=O)CSc2nnc(-c3ccco3)o2)c1C | nt | -9% | -22% | 1% | -10%
CC1=C[C@@H](O)CC(C)(C)[C@@H]1/C=C/C(C)=C/C=C/C(C)=C/C=C/C=C(C)/C=C/C=C(C)/C=C/C1=C(C)C[C@H](O)CC1(C)C | nt | nt | nt | nt | -4%[19.4 µM]
O=C(O)CCC/C=C\C[C@@H]1C(/C=C/[C@@H](O)COc2cccc(C(F)(F)F)c2)[C@@H](O)C[C@@H]1O (some centres undefined) | nt | nt | nt | nt | 0%[19.4 µM]
SMILES | POLB inh | Pol eta inh | POLI inh | WRN inhibitor | POLK inh
CC(=O)C(=O)O | nt | nt | nt | nt | -6%[60.1 µM]
O=C1C=C(O)c2cccc(O)c2C1=O | 20µM* | 35µM* | ? | -25% | ?
N#Cc1c(-c2ccco2)c2c([nH]c1=S)CCCC2 | 28µM* | ? | 13µM* | ? | -28%
CCOC(=O)C1(C(C)C)Oc2ccccc2C(c2ccc(OC)cc2)=C1C(=O)OC (centres undefined) | nt | nt | nt | nt | -21%[60.1 µM]
O=C(N/N=C/C=C\c1ccco1)c1cccs1 | 22µM* | ? | 25µM* | -5%[11.6 µM] | ?
CSc1ccc(NC(=O)Nc2ccc(C(=O)NCC(=O)O)cc2)cc1 | 28µM* | ? | 5% | -21% | -20%
C=C1CCC(C)C(C)(CCC2=CCOC2=O)C/C=C\C=C/1C(=O)O (centres undefined) | 2% | 28µM* | ? | -15% | ?
O=C(O)c1occc1CSc1ccccc1 | -6% | 3% | -4% | -3% | -13%
CC(=O)N(CCC(Cc1ccccc1)c1ccco1)Cc1ccco1 (centres undefined) | ? | 50µM* | ? | -28% | ?
COc1ccc(OC)c(NC(=O)c2ccc3c(c2)c(C)c(C)n3Cc2ccc(F)cc2)c1 | -3% | -7% | 6% | nt | -1%
Cc1cc(C)c(NC(=O)CCCn2c(C)c3cnn(-c4ccccc4)c(=O)c3c2C)c(C)c1 | -4% | -4% | 9% | nt | -13%
COc1cc(/C=C2\C(=N)N3N=C(C(C)C)SC3=NC2=O)ccc1OCCOc1ccc(NC(C)=O)cc1 | -18% | -6% | -13% | -18% | -2%
C=CCN1C(=O)/C(=C/c2ccc(OCC(=O)O)cc2)S/C1=N/c1nccs1 | ? | ? | 89µM* | -8% | 0%
CCCCCSc1nc2sc3c(c2c(=O)n1-c1ccccc1)CCN(C(C)=O)C3 | 7% | -16% | -4% | nt | -14%
CCn1c(CSc2nc3ccccc3s2)nnc1SCC(=O)c1ccc(Cl)cc1 | 11% | -17% | -6% | 79µM* | -17%
CCOc1ccc(NC(=O)CN(C)Cc2cc(=O)n3c(-c4ccccc4)csc3n2)cc1OCC | 25µM* | -3% | ? | -6% | -11%
CCCCn1c(=O)c2oc3ccccc3c2n(Cc2ccc(OC)cc2)c1=O | 7% | -22% | -18% | nt | 2%
O=C(O)c1ccc(CNc2ncnc3nc[nH]c23)cc1 | nt | nt | 8% | nt | 10%
Cc1ccc2nc(N/N=C\c3ccc([N+](=O)[O-])o3)nc(-c3ccccc3)c2c1 | 28µM* | ? | ? | -11% | -18%
C1=C/C(=C2/C=Cc3ccccc32)c2ccccc2N1 | nt | nt | -5% | nt | -7%
O=c1cc(-c2ccccc2)oc2cc(O[C@@H]3O[C@H](CO)[C@@H](O)[C@H](O)[C@H]3O)c(O)c(O)c12 | nt | nt | nt | nt | 10µM*
O=C(O)c1ccc2c3n(nc2c1)-c1ccc(Cl)cc1CO3 | 20µM* | 4% | 16µM* | -17% | 32µM*
O=C(COC(=O)/C=C/c1ccc2ccccc2n1)NNC(=O)c1ccccc1 | nt | 40µM* | nt | -23% | nt
